Source: the supplement of paper PMC12350171
Counter-ions that a name gives are not always drawn.

Assays:
Details in all cases: 20 µM
[1] = system: Haemophilus parainfluenzae; assay: growth AUC normalised to DMSO control (fraction of control); higher = less growth inhibition, active = hit call of the paper
Procedure, shortened: (§1)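 After two anaerobic passages, pathogens were added at a starting OD578 of 0.01 to pre-reduced mGAM plates holding compound at 20 μM with 1% DMSO; hemin and NAD were supplemented for Haemophilus parainfluenzae. Sealed with breathable membranes, plates were read at OD578 hourly for 24 h, in three biological replicates. The trapezoidal rule, applied up to the exponential-to-stationary transition, gave the growth-curve AUC, which was normalised to DMSO controls on the same plate.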

[2] = system: Salmonella enterica typhimurium; assay: as above
Procedure, shortened: as §1

Shigella flexneri = assay: as above
Procedure, shortened: as §1

Vibrio cholerae = assay: as above
Procedure, shortened: as §1

[3] = system: Yersinia pseudotuberculosis; assay: as above
Procedure, shortened: as §1

P. vulgatus RND KO = assay: growth AUC normalised to DMSO control (median) (fraction of control); higher = less growth inhibition, active = hit call of the paper
Procedure, shortened: (§2)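 Strains were passaged twice overnight without oxygen, then grown in mGAM in 96-well plates with each approved-drug library compound at 20 μM and 1% DMSO, starting at OD578 0.01. OD578 was read hourly for 24 h inside an anaerobic incubator. Curves were truncated at entry into stationary phase, and the trapezoidal-rule area under the curve was normalised to same-plate vehicle wells. The value is the median across three biological replicates.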

P. vulgatus WT = assay: as above
Procedure, shortened: as §2

[4] = system: S. enterica typhimurium WT; assay: as above
Procedure, shortened: as §2

[5] = system: S. enterica typhimurium tolC KO; assay: as above
Procedure, shortened: as §2

Measured: growth AUC normalised to DMSO control
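For growth AUC normalised to DMSO control (median) in this document: active when median AUC fell below 0.1.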

CCCC(C)(COC(N)=O)COC(=O)NC(C)C (stereo not given) [Carisoprodol]
inactive: [1] 0.843 | [2] 1 | Shigella flexneri 0.977 | Vibrio cholerae 0.948 | [3] 1 | P. vulgatus RND KO 1 | P. vulgatus WT 1.02 | [4] 1 | [5] 0.979

OC(c1ccccc1)(c1ccccc1)C1CCNCC1 [Azacyclonol]
inactive: [1] 0.982 | [2] 0.999 | Shigella flexneri 0.988 | Vibrio cholerae 0.967 | [3] 1 | P. vulgatus RND KO 1 | P. vulgatus WT 1.03 | [4] 1.01 | [5] 0.99

O=c1[nH]c2ccccc2n1CCCN1CCC(n2c(=O)[nH]c3cc(Cl)ccc32)CC1 [Domperidone]
inactive: [1] 1.02 | [2] 1.01 | Shigella flexneri 0.985 | Vibrio cholerae 1.03 | [3] 1 | P. vulgatus RND KO 1 | P. vulgatus WT 1 | [4] 1 | [5] 0.979

CC(C)(C)NCC(O)c1ccccc1Cl (stereo not given) [Tulobuterol hydrochloride]
inactive: [1] 1 | [2] 1 | Shigella flexneri 1.01 | Vibrio cholerae 1.03 | [3] 0.893 | P. vulgatus RND KO 0.991 | P. vulgatus WT 1.01 | [4] 0.99 | [5] 1.01

C[N+]1([O-])[C@@H]2C[C@@H](OC(=O)[C@H](CO)c3ccccc3)C[C@H]1[C@@H]1O[C@@H]12 (stereo not given in full) [Scopolamin-N-oxide hydrobromide]
inactive: [1] 0.991 | [2] 0.992 | Shigella flexneri 1.02 | Vibrio cholerae 1.07 | [3] 1.01 | P. vulgatus RND KO 1.04 | P. vulgatus WT 1.02 | [4] 1.02 | [5] 1.01
